Six1-Eya2 blk: qHTS Assay for Inhibitors of the Six1/Eya2 Interaction; hit rate 0.56% among 360,000; AlphaScreen GST-Six1/His-Eya2 binding, biochemical; active compounds read low; Homeobox protein SIX1 (Homo sapiens) + Protein phosphatase EYA2 (Homo sapiens), …; activity change, % (concentration not given with the values)
Target sequence (O00167 whole entry, looked up): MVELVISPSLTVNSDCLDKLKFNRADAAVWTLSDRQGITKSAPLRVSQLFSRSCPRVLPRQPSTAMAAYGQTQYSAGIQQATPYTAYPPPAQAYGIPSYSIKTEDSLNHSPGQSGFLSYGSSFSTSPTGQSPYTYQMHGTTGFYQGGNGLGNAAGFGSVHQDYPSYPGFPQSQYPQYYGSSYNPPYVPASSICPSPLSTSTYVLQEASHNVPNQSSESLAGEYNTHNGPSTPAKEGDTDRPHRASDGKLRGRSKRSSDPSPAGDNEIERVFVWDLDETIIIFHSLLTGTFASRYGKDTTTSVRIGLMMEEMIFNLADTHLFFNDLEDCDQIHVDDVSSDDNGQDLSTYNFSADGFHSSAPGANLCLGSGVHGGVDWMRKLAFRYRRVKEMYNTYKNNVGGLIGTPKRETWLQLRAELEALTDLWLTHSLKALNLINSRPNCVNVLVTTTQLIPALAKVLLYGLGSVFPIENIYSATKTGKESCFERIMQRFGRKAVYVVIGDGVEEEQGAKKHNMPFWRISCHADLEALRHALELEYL
Target sequence (Q15475 whole entry, looked up): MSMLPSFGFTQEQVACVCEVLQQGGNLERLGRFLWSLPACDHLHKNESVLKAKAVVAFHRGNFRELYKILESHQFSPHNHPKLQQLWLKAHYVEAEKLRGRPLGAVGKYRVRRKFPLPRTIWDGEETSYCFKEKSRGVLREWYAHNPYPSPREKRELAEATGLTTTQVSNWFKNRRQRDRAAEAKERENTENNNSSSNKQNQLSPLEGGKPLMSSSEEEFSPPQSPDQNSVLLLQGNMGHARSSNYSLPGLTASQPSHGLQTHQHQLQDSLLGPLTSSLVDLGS
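Compounds are tested against tagged Six1 and Eya2 proteins bridged by glutathione donor and nickel acceptor beads; after a one-hour incubation at 37 °C without light, AlphaScreen emission is recorded.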
CtBP-E1A inh: qHTS Assay for Inhibitors of the CtBP/E1A Interaction; AlphaScreen GST-E1A/His-CtBP binding, 1536-well; active compounds read low; activity change, % (concentration not given with the values); hit rate 0.49% among 340,000; CtBP / adenovirus E1A interaction (AlphaScreen)
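Steps: dispense buffer (Tris pH 8.0, NaCl 300 mM, TCEP 1 mM, BSA, Tween 20); add 5X protein mix (GST-E1A, His-CtBP, 125 nM each); pin 23 nL compound; 2 h at 37 °C, dark; add 5X beads (50 ug/mL); 1 h; read.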
PI4K2A block: qHTS for small molecular inhibitors of PI4K2A; Phosphatidylinositol 4-kinase type 2-alpha (Homo sapiens), Q9BTU6; purified PI4K2A, ADP-Glo luminescence, 1 h; active compounds read low; activity change, negative = inhibition, % at 76.9 µM; hit rate 0.13% among 420,000; in the data active = activity change below about -50%; inconclusive = mostly about -30% to -49%;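 also: -100% = wells without enzyme as full effect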
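In this quantitative HTS, ADP production by PI4K2A was quantified luminescently after 1 h at ambient temperature; 100 microM adenosine served as plate-quality control.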
Eya2 inh: qHTS Assay for Inhibitors of the Phosphatase Activity of Eya2; Protein phosphatase EYA2 (Homo sapiens), O00167; recombinant Eya2, OMFP fluorescence dephosphorylation (OMFP is methylfluorescein phosphate); Potency, µM (series often up to 76.9 µM), without a hit: at the highest dose activity, negative = inhibition, hits mostly inhibitors; hit rate 0.006% among 330,000; active = well fitted inhibition curve with a large enough effect; inconclusive = small, poorly fitted or top-dose-only effect, or effect the other way; also: potency is read from the fitted curve at half-maximal effect
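Eya2 (0.2 uM) preincubated 10 min at ambient with compound, then OMFP substrate added at 50 uM; 10 min reaction in 50 mM HEPES pH 7.5, 50 mM NaCl, 5 uM MgCl2, 0.05% BSA, 1 mM DTT. Fluorescence read at Ex 485/Em 525 nm.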
CCT modulator: High-Throughput Screening for Modulators of Cytosolic Chaperonin Activity | AID 651819, 2012 | activity change, % (no concentration beside the values), hits read low | hit rate 0.3% among 360,000 | purified chaperonin ATPase assay, HTRF ADP detection, 30 min; in the data active = activity change below about -30%
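TRiC at 40 or 20 nM final (batch-dependent) in 30 mM Tris pH 7.4, 100 mM KCl, 5 mM MgCl2, 1 mM DTT, with compound at single 76 uM and 10 uM ATP, 30 min at 37 deg C. ADP detected by HTRF Transcreener, 665/615 ratio.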
Numbers without * were called inactive; ? = inconclusive; . = not tested or not shown. Only some compounds are listed: those with a hit (about 0.97% of all), similar ones and a draw of the others. Rule as the data show it, unless noted: active = activity change below about -65%; inconclusive = mostly about -30% to -63%; inactive = weaker than that. Unless noted, % is scaled to controls: 0 for no effect and ±100 for the full control effect.

SMILES	Six1-Eya2 blk	CtBP-E1A inh	PI4K2A block	Eya2 inh	CCT modulator
O=C(NCC(=O)N1CCCC1)c1ccc(Br)o1	2.8	-12.5	0.3	8.7%	0.7
Cc1ncc(CO)c(/C=N/N=C/c2ccccc2O)c1O	3.8	-7.3	-4.1	5.9%	-0.8
O=C(N/N=C/c1c(O)n(Cc2ccco2)c(=O)[nH]c1=O)c1ccccc1	-85.9*	-84.8*	-8.7	-25.1%	-4.9
CCOc1ccccc1OCCn1nnc2ccccc21	5.5	-0.4	-0.4	-23.4%	-1.9
Cc1ccc2cccc(OC(=O)/C=C\c3ccccc3)c2n1	1.9	-6.5	-2.9	0.7%	-0.4
Cc1cccc(NC2=C(NCCO)C(=O)c3ccccc3C2=O)c1	-67.2*	-24.0	?	-2.3%	0.2
C[C@H]1[C@@H](OC(=O)NCc2cccs2)CC[C@@]23CCCN2C(=O)CCC[C@@H]13	.	.	-0.4	.	.
Cc1nnc(NC(=O)C2CCN(S(=O)(=O)c3cc([N+](=O)[O-])ccc3Cl)CC2)o1	-69.5*	-82.1*	-4.2	2.7%	1.2
COc1cccc2c(SCC(=O)N/N=C/c3ccc(O)cc3O)cc(C)nc12	-78.6*	-65.8*	2.5	6.6%	-1.5
CCN1C(=O)[C@H]2[C@@H](c3ccc(-c4ccc(Cl)c(Cl)c4)c(OC)c3)N[C@@](Cc3ccccc3)(C(=O)OC)[C@H]2C1=O	-13.9	-4.5	0.8	4.1%	-58.1*
COc1ccc(/C=N/NC(=O)c2nn(-c3ccc(Cl)cc3)c(=O)c3c(N)scc23)cc1	-6.9	-20.4	?	-8.9%	-1.2
NC(Cc1ccc(F)cc1)c1csc(Nc2ccc(C(=O)NCCCO)cn2)n1 (configuration not stated)	-67.6*	-72.1*	-2.0	.	-1.6
CCOc1ccc(S(=O)(=O)N2CCC(N3CCN(Cc4ccc(C)cc4)C(=O)C3=O)CC2)cc1	.	.	0.2	.	.
CCN1C(=O)[C@H]2[C@@H](c3ccc(-c4cccc(Cl)c4)cc3)N[C@@](Cc3ccccc3)(C(=O)OC)[C@H]2C1=O	-7.3	-9.9	-4.2	0.6%	-3.4
CSc1nnc(-c2cc3c(-c4ccccc4)nn(C)c3s2)n1C	-73.6*	-74.3*	-1.1	6.9%	1.6
CC(=O)/C(=N/Nc1ccccc1[N+](=O)[O-])N1CCCc2ccccc21	-74.3*	-74.5*	0.9	-4.1%	1.0
Cc1ccc(C(=O)Nc2nnc(SCc3cc(=O)c4c(C)ccc(C)c4[nH]3)s2)cc1	.	.	-2.7	.	.
O=C1NCCCC1C(=O)N/N=C/c1cc([N+](=O)[O-])ccc1O (configuration not stated)	-69.1*	-96.3*	-0.2	-9.5%	-1.0
Oc1c(I)cc(Cl)c2cccnc12	-95.3*	-94.6*	-25.0	-2.1%	0.4
Cn1cc(C(=O)[C@@H]2CCc3nc[nH]c3C2)c2ccccc21	.	.	-3.5	.	.
COc1ccc(/C=N/NC(=O)c2nn(-c3ccccc3)c(=O)c3c(N)scc23)cc1	?	-29.8	-64.6*	?	1.5
CCOC(=O)Cc1csc(NC(=O)c2ccoc2C)n1	-2.2	3.5	-50.2*	-1.8%	-0.3
CCC(NS(=O)(=O)c1cn(C)nc1C)c1ccccc1 (configuration not stated)	1.3	-2.9	-0.6	-2.1%	-30.9*
O=C(O)c1ccc(C2CCCCC2)cn1	-90.0*	-84.6*	-17.5	-20.9%	-0.3
CN(C)c1ccc(NC(=O)CN2CCN(CC(=O)Nc3ccc(Br)cc3)CC2)cc1	.	.	0.0	.	.
Cc1ccsc1/C=N/Nc1nc(=O)[nH]nc1C	-83.3*	-94.0*	-71.4*	-12.8%	1.2
CCOc1ccc(CNC(=O)CCn2nc(C)c3c(C)n(-c4ccccc4)nc3c2=O)cc1	.	.	1.7	.	.
CN(C1=C(NC(=O)c2ccccc2)C(=O)c2ccccc2C1=O)C1CCS(=O)(=O)C1 (configuration not stated)	-12.7	-16.7	-16.3	-14.3%	-1.7
COc1ccc(OC(=O)/C=C/c2ccc([N+](=O)[O-])cc2)cc1	-19.5	-87.0*	7.9	-14.4%	-2.6
